# Test results published in the supplement of paper PMC9694430.
# Legend:
# Experiment in all cases: thermal shift delta Tm vs DMSO control; higher = stronger stabilization (binding)
# Settings in all cases: 12.5 µM; protein concentration 2 µM
# LOC_OS01G01410-cb001 = test system: LOC_OS01G01410-cb001
# In short: (§1)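 The melting temperature shift given here is a triplicate mean, measured against protein that received only DMSO. Melting temperatures came from Boltzmann fits of differential scanning fluorimetry data on E. coli-expressed, purified rice kinase domain constructs. Each 19.5 μl well contained 2 μM kinase, 100 mM potassium phosphate pH 7.5, 150 mM NaCl, 10% glycerol, 5 × SYPRO Orange and compound in DMSO. Plates were scanned from 25°C to 95°C at 0.05°C/s.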
# LOC_OS01G02750-cb003 = test system: LOC_OS01G02750-cb003
# In short: as §1
# LOC_OS01G10900-cb004 = test system: LOC_OS01G10900-cb004
# In short: as §1
# LOC_OS01G13800-cb001 = test system: LOC_OS01G13800-cb001
# In short: as §1
# LOC_OS01G14860-cb001 = test system: LOC_OS01G14860-cb001
# In short: as §1
# LOC_OS01G21960-cb002 = test system: LOC_OS01G21960-cb002
# In short: as §1
# LOC_OS01G39600-cb002 = test system: LOC_OS01G39600-cb002
# In short: as §1
# LOC_OS01G48390-cb002 = test system: LOC_OS01G48390-cb002
# In short: as §1
# LOC_OS01G51400-cb002 = test system: LOC_OS01G51400-cb002
# In short: as §1
# LOC_OS01G52050-cb004 = test system: T1, LOC_OS01G52050-cb004
# T1 sequence (whole entry): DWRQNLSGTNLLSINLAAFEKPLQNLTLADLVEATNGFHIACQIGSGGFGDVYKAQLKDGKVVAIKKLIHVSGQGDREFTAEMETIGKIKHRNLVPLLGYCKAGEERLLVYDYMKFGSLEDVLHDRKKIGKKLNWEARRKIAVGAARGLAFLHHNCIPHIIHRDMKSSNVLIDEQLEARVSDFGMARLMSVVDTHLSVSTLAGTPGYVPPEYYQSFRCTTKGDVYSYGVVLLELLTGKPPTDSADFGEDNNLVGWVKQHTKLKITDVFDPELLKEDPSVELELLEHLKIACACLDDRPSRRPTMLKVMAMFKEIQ
# In short: as §1
# LOC_OS01G57100-cb003 = test system: LOC_OS01G57100-cb003
# In short: as §1
# LOC_OS01G60330-cb001 = test system: LOC_OS01G60330-cb001
# In short: as §1
# LOC_OS01G60700-cb002 = test system: LOC_OS01G60700-cb002
# In short: as §1
# LOC_OS01G63280-cb003 = test system: LOC_OS01G63280-cb003
# In short: as §1
# LOC_OS01G67340-cb003 = test system: LOC_OS01G67340-cb003
# In short: as §1
# LOC_OS01G70970-cb002 = test system: LOC_OS01G70970-cb002
# In short: as §1
# LOC_OS02G07810-cb001 = test system: LOC_OS02G07810-cb001
# In short: as §1
# LOC_OS02G08530-cb003 = test system: LOC_OS02G08530-cb003
# In short: as §1
# LOC_OS02G14120-cb001 = test system: LOC_OS02G14120-cb001
# In short: as §1
# LOC_OS02G17970-cb001 = test system: LOC_OS02G17970-cb001
# In short: as §1
SMILES,thermal shift delta Tm (LOC_OS01G01410-cb001),thermal shift delta Tm (LOC_OS01G02750-cb003),thermal shift delta Tm (LOC_OS01G10900-cb004),thermal shift delta Tm (LOC_OS01G13800-cb001),thermal shift delta Tm (LOC_OS01G14860-cb001),thermal shift delta Tm (LOC_OS01G21960-cb002),thermal shift delta Tm (LOC_OS01G39600-cb002),thermal shift delta Tm (LOC_OS01G48390-cb002),thermal shift delta Tm (LOC_OS01G51400-cb002),thermal shift delta Tm (LOC_OS01G52050-cb004),thermal shift delta Tm (LOC_OS01G57100-cb003),thermal shift delta Tm (LOC_OS01G60330-cb001),thermal shift delta Tm (LOC_OS01G60700-cb002),thermal shift delta Tm (LOC_OS01G63280-cb003),thermal shift delta Tm (LOC_OS01G67340-cb003),thermal shift delta Tm (LOC_OS01G70970-cb002),thermal shift delta Tm (LOC_OS02G07810-cb001),thermal shift delta Tm (LOC_OS02G08530-cb003),thermal shift delta Tm (LOC_OS02G14120-cb001),thermal shift delta Tm (LOC_OS02G17970-cb001)
Cc1nc(Nc2cnn(C3CCNCC3)c2)nc2c1N(C)C(=O)c1cc3ccccc3cc1N2C,0.36 °C,0.48 °C,-0.09 °C,0.39 °C,-0.18 °C,0.66 °C,-1.52 °C,0.62 °C,0.18 °C,0.38 °C,0.83 °C,1.06 °C,0.29 °C,0.05 °C,1.06 °C,0.51 °C,0.09 °C,1.07 °C,1.04 °C,-0.03 °C
Cc1cc2c(F)c(Oc3ncnn4cc(OC[C@@H](C)O)c(C)c34)ccc2[nH]1,1.69 °C,0.24 °C,0.93 °C,0.42 °C,0.41 °C,0.22 °C,0.2 °C,0.6 °C,0 °C,0.2 °C,0.81 °C,1.36 °C,0.76 °C,1.5 °C,-0.11 °C,0.52 °C,0.7 °C,1.17 °C,1.77 °C,0.7 °C
CN1CCN(c2ccc(C(=O)Nc3n[nH]c4ccc(Cc5cc(F)cc(F)c5)cc34)c(NC3CCOCC3)c2)CC1 [Entrectinib (RXDX-101)],2.21 °C,2.9 °C,4.99 °C,-0.49 °C,0.18 °C,1.51 °C,3.51 °C,5.48 °C,0.15 °C,0.2 °C,0.09 °C,4.04 °C,0.42 °C,-0.06 °C,0.57 °C,1.01 °C,0.27 °C,3.95 °C,5.28 °C,0.09 °C
"COc1cc(F)c(F)c(Nc2ccc(I)cc2F)c1NS(=O)(=O)C1(C[C@H](O)CO)CC1 [Refametinib (RDEA119, Bay 86-9766)]",1.35 °C,-1.27 °C,0.47 °C,0.32 °C,0.61 °C,0.52 °C,-0.03 °C,0.23 °C,0.02 °C,1.46 °C,0.45 °C,1.69 °C,0.96 °C,0.75 °C,-0.44 °C,0.49 °C,0.84 °C,0.79 °C,1.54 °C,1.26 °C
C[C@]1(O)C[C@@H](c2nc(-c3ccc4ccc(-c5ccccc5)nc4c3)c3c(N)nccn32)C1 [Linsitinib (OSI-906)],1.14 °C,-0.88 °C,0.14 °C,0.82 °C,0.26 °C,0.9 °C,1.68 °C,0.41 °C,0.44 °C,-0.16 °C,0.52 °C,1.43 °C,1.07 °C,2.13 °C,0.12 °C,0.38 °C,1.27 °C,0.86 °C,0.29 °C,0.89 °C
CNC(=O)Nc1ccc(-c2nc(N3CC4CCC(C3)O4)c3cnn(C4CCC5(CC4)OCCO5)c3n2)cc1,0.49 °C,1.08 °C,0.69 °C,0.32 °C,0.37 °C,1.21 °C,-0.16 °C,0.79 °C,0.4 °C,0.38 °C,2.76 °C,1.5 °C,0.99 °C,0.45 °C,0.98 °C,0.28 °C,1.7 °C,1.49 °C,1.03 °C,0.84 °C
O=C(NCCCNc1nc(Nc2cccc(NC(=O)N3CCCC3)c2)ncc1I)c1cccs1,4.61 °C,2.64 °C,1.85 °C,-0.09 °C,5.77 °C,3.44 °C,8.52 °C,2.91 °C,1.38 °C,10.7 °C,1.91 °C,11.8 °C,0.35 °C,0.47 °C,2.07 °C,8.4 °C,1.11 °C,2.77 °C,9.13 °C,0.49 °C
Cc1cc(CS(=O)(=O)c2ccccc2)cc(OCc2ccc(CN3CCC[C@@H]3CO)cc2)c1,0.31 °C,1.37 °C,0.19 °C,-0.27 °C,-0.13 °C,0.3 °C,-13.5 °C,0.65 °C,0.36 °C,-0.24 °C,0.61 °C,0.03 °C,1.22 °C,-0.1 °C,-0.36 °C,0.62 °C,0.61 °C,0.53 °C,-0.41 °C,0.96 °C
OCCn1cc(-c2cnc3nnn(Cc4ccc5ncccc5c4)c3n2)cn1,0.52 °C,0.79 °C,-0.12 °C,-0.25 °C,0.12 °C,0.14 °C,0.11 °C,0.2 °C,0.09 °C,0.09 °C,0.41 °C,0.74 °C,0.46 °C,0.3 °C,-0.64 °C,0.28 °C,0.2 °C,0.45 °C,-0.27 °C,0.49 °C
CC(C)(C)c1cc(NC(=O)Nc2ccc(-c3cn4c(n3)sc3cc(OCCN5CCOCC5)ccc34)cc2)no1 [Quizartinib (AC220)],-0.06 °C,0.83 °C,0.82 °C,0.79 °C,0.25 °C,1.03 °C,0.27 °C,0.74 °C,-0.16 °C,0.84 °C,0.35 °C,0.35 °C,1.08 °C,0.09 °C,0.36 °C,0.3 °C,0.96 °C,1.36 °C,0.28 °C,1.06 °C
C=CC(=O)N1CCC[C@@H](n2nc(-c3ccc(Oc4ccccc4)cc3)c3c(N)ncnc32)C1,0.18 °C,0.65 °C,0.59 °C,0.2 °C,0 °C,0.24 °C,0.74 °C,0.52 °C,0.21 °C,0.5 °C,1.42 °C,1.09 °C,0.54 °C,3.76 °C,-0.23 °C,1.12 °C,0.96 °C,1.16 °C,0.34 °C,0.6 °C
CO[C@H]1C[C@@H]2CC[C@@H](C)[C@@](O)(O2)C(=O)C(=O)N2CCCC[C@H]2C(=O)O[C@H]([C@H](C)C[C@@H]2CC[C@@H](O)[C@H](OC)C2)CC(=O)[C@H](C)/C=C(\C)[C@@H](O)[C@@H](OC)C(=O)[C@H](C)C[C@H](C)/C=C/C=C/C=C/1C [Rapamycin (Sirolimus)],0.87 °C,0.22 °C,-0.07 °C,-0.01 °C,0.33 °C,0.21 °C,0.05 °C,0.16 °C,0.12 °C,-0.13 °C,1.56 °C,1.82 °C,1.04 °C,0.14 °C,-0.59 °C,0.17 °C,0.45 °C,0.43 °C,1 °C,0.46 °C
